Measurements: ChEMBL document CHEMBL3433997, “St. Jude Leishmania screening dataset” (2016)

Assays:
Type in all cases: functional
[1] = biological target: Solute carrier family 2, facilitated glucose transporter member 1 (Homo sapiens) (UniProt P11166); assay: ST_JUDE_LEISH: Cytotoxicity at 2uM final concentration against transgenic Leishmania Mexicana promastigotes LmGLUT1 that are glucose transport deficient and complemented with the human glucose transporter GLUT1. Activity is measured by DNA content using SYBR green in vitro
[2] = biological target: Hexose transporter 1 (Plasmodium falciparum) (UniProt O97467); assay: ST_JUDE_LEISH: Cytotoxicity at 2uM final concentration against transgenic Leishmania Mexicana promastigotes LmPfHT that are glucose transport deficient and complemented with the Plasmodium falciparum hexose transporter. Activity is measured by DNA content using SYBR green in vitro
[3] = biological target: Glucose transporter (Leishmania mexicana) (UniProt O61059); assay: ST_JUDE_LEISH: Cytotoxicity at 2uM final concentration against transgenic Leishmania Mexicana promastigotes LmGT2 that are glucose transport deficient and complemented with the L. Mexicana glucose transporter 2. Activity is measured by DNA content using SYBR green in vitro

Solute carrier family 2, facilitated glucose transporter member 1 (Homo sapiens), sequence (P11166 whole entry): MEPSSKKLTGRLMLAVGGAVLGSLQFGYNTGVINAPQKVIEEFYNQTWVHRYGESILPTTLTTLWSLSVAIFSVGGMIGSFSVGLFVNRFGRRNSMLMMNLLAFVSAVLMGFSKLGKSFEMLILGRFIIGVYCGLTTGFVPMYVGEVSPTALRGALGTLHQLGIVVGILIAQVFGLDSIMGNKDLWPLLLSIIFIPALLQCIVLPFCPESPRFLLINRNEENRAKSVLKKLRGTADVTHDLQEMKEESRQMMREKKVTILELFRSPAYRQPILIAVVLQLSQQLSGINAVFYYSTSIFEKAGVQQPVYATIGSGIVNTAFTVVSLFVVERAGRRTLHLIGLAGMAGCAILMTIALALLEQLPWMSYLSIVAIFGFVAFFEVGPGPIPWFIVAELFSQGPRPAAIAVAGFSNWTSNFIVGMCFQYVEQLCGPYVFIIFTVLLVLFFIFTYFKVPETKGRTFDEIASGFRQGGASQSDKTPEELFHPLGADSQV

Compound	inhibition [1] [%]	inhibition [2] [%]	inhibition [3] [%]
CN(Cc1cccc(F)c1)C1CCN(c2cc(NC(=O)c3ccc(F)cc3)ccn2)CC1	6.99	6.01	6.94
O=C(Nc1cccc(C(F)(F)F)c1)c1ccc(S(=O)(=O)NCC2CCN(CC3CCCCC3)CC2)cc1	3.47	2	3.8
Cc1nc(N)nc(N)c1-c1cc(Cl)c(N)c(Cl)c1	-0.04	-0.43	-1.52
CC(C)C[C@H](NC(=O)c1ccc(OCCN2CCOCC2)cc1)C(=O)N[C@H](/C=N/N(C)C(=O)c1ccccc1)CCc1ccccc1	3.84	8.34	2.75
CNC(=O)c1cnc(Nc2ccc(N3CCOCC3)cc2)nc1Nc1cccc(O)c1	3.92	5.41	-1.69
COc1cc(Nc2ncc3c(C)nc(-c4cc5ccccc5[nH]4)n3n2)cc(OC)c1OC	4.94	5.87	2.06
Oc1ccc2c(CNCCc3ccccc3)c(O)ccc2c1CNCCc1ccccc1	8.01	6.13	6.71
CCOC(=O)c1cccc(NC(=O)Nc2cc(C)nc3ccccc23)c1	9.1	6.21	5.11
Cc1cc(N2CCCC2)nc(Nc2ccc(NC(=O)C(C)C)cc2)n1	5.62	2.73	-6.48
CCCc1cc(C(=O)N[C@@H](Cc2ccccc2)[C@H](O)CNC2CCOCC2)c(F)c(N2CCCCS2(=O)=O)c1	4.76	5.47	6.25
COc1cc2nc(C)nc(Nc3ccc4c(ccn4Cc4ccccc4)c3)c2cc1OC	5.04	5.91	5.53
CCOC(=O)c1nc(-c2cccc(F)c2)[nH]c1N	1.32	0.39	2.23
O=C(COc1ccc(Cl)c(Cl)c1)NCCCCCN1CCCN(C(=O)Nc2cc(Cl)cc(Cl)c2)CC1	5.88	-0.58	6.4
Oc1ccc2[nH]c(-c3cccc(F)c3)nc2c1CNCc1ccccc1	9.11	3.29	2.86
Oc1ccc(CCNc2nc(NCc3ccc4cc(Cl)ccc4c3)nc(N3CCNCC3)n2)cc1	-0.16	1.41	0.67
COc1ccc2nc3cc(Cl)ccc3c(NCCCCNc3c4ccc(Cl)cc4nc4ccc(OC)cc34)c2c1	11.8	12.5	9.15
O=C(Cc1ccc(Cl)cc1)NC1CCN(c2ccnc3cc(Cl)ccc23)C1 (stereo unspecified)	-0.91	0.24	0.26
O=C(Nc1cccc(-c2cc3ccccc3[nH]2)c1)C1CCN(Cc2ccccc2O)CC1	10.3	9.31	8.56
CCCNCc1ccc(-c2ccc(CNC3Cc4ccccc4C3)cc2)nc1	-0.04	2.5	1.53

Compound	inhibition [1] [%]	inhibition [2] [%]	inhibition [3] [%]
CC(=O)c1cccc(NC(=O)C2c3ccccc3C(=O)N(CC(C)C)C2c2cccs2)c1 (stereo unspecified)	-0.21	0.13	0.19
O=C(Nc1ccc(Cl)c(Cl)c1)Nc1cc(C(F)(F)F)ccc1Cl	-0.56	1.37	1.28
Cc1cc(N[C@@H](CC(C)C)C(=O)NCc2cccc(F)c2)nc(NCCc2ccccc2)n1	3.97	4.78	2.16
CCC1(c2ccccc2)N=C(N)N(CCCc2ccccc2)C1=O (stereo unspecified)	2.53	1.89	0.85
N#Cc1ccc2c(c1)CCN(CCC1CCC(NC(=O)/C=C/c3ccc4ccccc4c3)CC1)CC2 (stereo unspecified)	-0.35	-1.71	-1.14
O=C(c1cc(-c2cccs2)n[nH]1)N1CCN(S(=O)(=O)c2ccc(Cl)s2)CC1	3.98	1.77	2.9
C=CCn1c(=N)c(C(=O)NC2CCCCC2)cc2c(=O)n3cccc(C)c3nc21	11.3	15.2	4.5
CC1(C)CCCN(C(=O)c2cccc(-n3nc(-c4ccc(Cl)cc4)cc3N)c2)C1	2.79	1.98	2.07
COc1ccc(Nc2nc(NC3CCN(Cc4ccccc4)CC3)cc(-c3ccncc3)n2)cc1	-0.03	-0.17	0.86
Cc1cc(C(=O)CSc2nc3ccccc3n2-c2ccccc2)c(C)n1C1CCS(=O)(=O)C1 (stereo unspecified)	0.82	-1.32	0.44
CCOc1cc(C(=O)NCCN(C(C)C)C(C)C)ccc1-c1nc2cc(Cl)ccc2[nH]1	2.57	1.66	3.92
COc1cccc(C=NNc2cc(C)nc3c(OC)cccc23)c1	3.12	1.32	0.35
Cc1ccc(CCC(C)NCC(O)c2cccc(Cl)c2)cc1 (stereo unspecified)	12.8	13.1	11.1
Cc1nc(C)c(-c2ccc(Oc3ccc(Cl)cc3)cc2)c(O)c1I	2.9	0.57	0.03
COc1ccc(-c2cccc(NC(=O)c3cccc(C#N)c3)c2)cc1CN1CCNCC1	11	11.2	10.6
O=C(NCc1ccc(Cl)c(Cl)c1)c1ccc(-c2nc3ccc(F)cc3[nH]2)cc1	12.4	11.1	11.6
CCc1cc2c(=O)c(-c3nc(C)cs3)c(N)oc2c(CN2CCCCC2)c1O	3.22	2.22	3.34
COCc1cc(C)nc2sc(C(=O)Nc3cc(C(C)(C)C)ccc3O)c(N)c12	3.32	2.62	-0.92
